{"source": "the supplement of paper PMC11001985", "data": [{"compound": "C#CCNC(=O)CCSSCCC(=O)NCCc1ccc(C=O)c(C=O)c1", "test": "lysine labeling ratio R10:1 (500 µM / 50 µM probe), SILAC-ABPP in living cells; higher = lower intrinsic lysine reactivity toward the probe, active = 2 or less", "conditions": "HeLa; probe concentrations 500 vs 50 µM", "outline": "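Forward and reverse SILAC label swaps were used with living light and heavy HeLa cells in PBS at room temperature, which were given an alkyne-tagged, disulfide-linked lysine probe at 50 µM or 500 µM. R is the per-lysine filtered median high-probe/low-probe MS1 peptide ratio, with the median then taken across both swap directions. Values are limited to 20.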", "values": [{"target": "ROBO1 (lysine site: K282) (UniProt Q9Y6N7)", "lysine labeling ratio R10:1": "2.01 (inactive)"}, {"target": "ADAM9 (lysine site: K290) (UniProt Q13443)", "lysine labeling ratio R10:1": "2.64 (inactive)"}, {"target": "UniProt O60245 (lysine site: K875)", "lysine labeling ratio R10:1": "1.6 (active)"}, {"target": "SQSTM1 (lysine site: K13) (UniProt Q13501)", "lysine labeling ratio R10:1": "7.96 (inactive)"}, {"target": "ITGA2 (lysine site: K1038) (UniProt P17301)", "lysine labeling ratio R10:1": "2.81 (inactive)"}, {"target": "ACTN4 (lysine site: K535) (UniProt O43707)", "lysine labeling ratio R10:1": "1.05 (active)"}, {"target": "IGF2R (lysine site: K527) (UniProt P11717)", "lysine labeling ratio R10:1": "2.81 (inactive)"}, {"target": "MYH9 (lysine site: K1246) (UniProt P35579)", "lysine labeling ratio R10:1": "0.944 (active)"}, {"target": "ITGAV (lysine site: K514) (UniProt P06756)", "lysine labeling ratio R10:1": "0.678 (active)"}, {"target": "UniProt P49591 (lysine site: K12)", "sequence (P49591 whole entry, looked up)": "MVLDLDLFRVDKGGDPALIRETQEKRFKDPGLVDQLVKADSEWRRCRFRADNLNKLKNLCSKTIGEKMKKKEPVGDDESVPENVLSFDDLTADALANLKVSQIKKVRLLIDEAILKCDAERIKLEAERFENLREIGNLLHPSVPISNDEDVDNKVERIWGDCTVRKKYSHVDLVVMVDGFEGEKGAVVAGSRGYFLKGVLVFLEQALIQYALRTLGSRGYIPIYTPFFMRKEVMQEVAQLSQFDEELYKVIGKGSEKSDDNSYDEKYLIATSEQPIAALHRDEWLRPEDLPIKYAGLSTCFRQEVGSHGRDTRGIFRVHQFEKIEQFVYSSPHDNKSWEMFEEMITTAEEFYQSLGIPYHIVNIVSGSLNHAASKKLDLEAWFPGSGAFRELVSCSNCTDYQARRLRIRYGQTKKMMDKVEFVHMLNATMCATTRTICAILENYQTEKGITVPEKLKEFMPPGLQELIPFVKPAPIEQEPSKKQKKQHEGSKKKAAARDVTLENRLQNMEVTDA", "lysine labeling ratio R10:1": "0.947 (active)"}, {"target": "PAICS (lysine site: K286) (UniProt P22234)", "lysine labeling ratio R10:1": "1.42 (active)"}, {"target": "MET (lysine site: K725) (UniProt P08581)", "sequence (P08581 whole entry)": "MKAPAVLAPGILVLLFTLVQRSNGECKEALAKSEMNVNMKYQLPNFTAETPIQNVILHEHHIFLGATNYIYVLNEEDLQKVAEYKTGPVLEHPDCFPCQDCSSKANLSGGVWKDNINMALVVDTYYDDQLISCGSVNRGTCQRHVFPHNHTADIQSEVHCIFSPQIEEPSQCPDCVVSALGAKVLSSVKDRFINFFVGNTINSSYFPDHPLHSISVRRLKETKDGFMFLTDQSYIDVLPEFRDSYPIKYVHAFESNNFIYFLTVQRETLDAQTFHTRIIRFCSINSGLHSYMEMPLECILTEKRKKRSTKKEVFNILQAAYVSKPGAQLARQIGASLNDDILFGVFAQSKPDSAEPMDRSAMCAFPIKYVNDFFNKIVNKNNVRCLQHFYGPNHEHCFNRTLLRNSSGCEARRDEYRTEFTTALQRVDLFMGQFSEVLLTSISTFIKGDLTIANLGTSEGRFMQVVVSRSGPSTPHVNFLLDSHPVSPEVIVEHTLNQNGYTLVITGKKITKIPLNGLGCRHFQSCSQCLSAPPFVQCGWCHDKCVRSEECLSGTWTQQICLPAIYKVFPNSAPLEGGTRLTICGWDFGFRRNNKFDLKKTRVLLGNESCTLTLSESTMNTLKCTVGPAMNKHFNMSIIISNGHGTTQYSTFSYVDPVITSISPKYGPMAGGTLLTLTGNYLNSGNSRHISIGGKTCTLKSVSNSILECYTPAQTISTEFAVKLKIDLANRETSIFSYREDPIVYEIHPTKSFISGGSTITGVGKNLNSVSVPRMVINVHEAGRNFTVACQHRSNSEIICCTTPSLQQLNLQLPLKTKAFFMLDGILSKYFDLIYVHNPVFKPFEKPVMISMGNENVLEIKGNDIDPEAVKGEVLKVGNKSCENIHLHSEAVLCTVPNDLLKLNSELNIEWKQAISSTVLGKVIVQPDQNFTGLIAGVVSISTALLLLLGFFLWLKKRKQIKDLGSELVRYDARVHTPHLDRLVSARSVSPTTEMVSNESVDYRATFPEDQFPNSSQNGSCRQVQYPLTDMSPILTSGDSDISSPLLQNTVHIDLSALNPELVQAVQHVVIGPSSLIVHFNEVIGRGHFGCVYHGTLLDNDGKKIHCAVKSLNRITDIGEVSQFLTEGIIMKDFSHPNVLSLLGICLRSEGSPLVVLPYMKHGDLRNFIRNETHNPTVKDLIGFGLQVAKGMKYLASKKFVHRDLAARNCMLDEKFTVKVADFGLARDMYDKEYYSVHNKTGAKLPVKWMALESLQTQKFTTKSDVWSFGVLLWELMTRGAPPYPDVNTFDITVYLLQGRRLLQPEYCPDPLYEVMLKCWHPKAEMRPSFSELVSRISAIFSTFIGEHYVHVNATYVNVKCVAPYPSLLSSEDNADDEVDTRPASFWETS", "lysine labeling ratio R10:1": "0.656 (active)"}, {"target": "FN1 (lysine site: K1623) (UniProt P02751)", "lysine labeling ratio R10:1": "1.34 (active)"}, {"target": "RBMX (lysine site: K63) (UniProt P38159)", "lysine labeling ratio R10:1": "1.66 (active)"}, {"target": "AGRN (lysine site: K1708) (UniProt O00468)", "sequence (O00468 whole entry)": "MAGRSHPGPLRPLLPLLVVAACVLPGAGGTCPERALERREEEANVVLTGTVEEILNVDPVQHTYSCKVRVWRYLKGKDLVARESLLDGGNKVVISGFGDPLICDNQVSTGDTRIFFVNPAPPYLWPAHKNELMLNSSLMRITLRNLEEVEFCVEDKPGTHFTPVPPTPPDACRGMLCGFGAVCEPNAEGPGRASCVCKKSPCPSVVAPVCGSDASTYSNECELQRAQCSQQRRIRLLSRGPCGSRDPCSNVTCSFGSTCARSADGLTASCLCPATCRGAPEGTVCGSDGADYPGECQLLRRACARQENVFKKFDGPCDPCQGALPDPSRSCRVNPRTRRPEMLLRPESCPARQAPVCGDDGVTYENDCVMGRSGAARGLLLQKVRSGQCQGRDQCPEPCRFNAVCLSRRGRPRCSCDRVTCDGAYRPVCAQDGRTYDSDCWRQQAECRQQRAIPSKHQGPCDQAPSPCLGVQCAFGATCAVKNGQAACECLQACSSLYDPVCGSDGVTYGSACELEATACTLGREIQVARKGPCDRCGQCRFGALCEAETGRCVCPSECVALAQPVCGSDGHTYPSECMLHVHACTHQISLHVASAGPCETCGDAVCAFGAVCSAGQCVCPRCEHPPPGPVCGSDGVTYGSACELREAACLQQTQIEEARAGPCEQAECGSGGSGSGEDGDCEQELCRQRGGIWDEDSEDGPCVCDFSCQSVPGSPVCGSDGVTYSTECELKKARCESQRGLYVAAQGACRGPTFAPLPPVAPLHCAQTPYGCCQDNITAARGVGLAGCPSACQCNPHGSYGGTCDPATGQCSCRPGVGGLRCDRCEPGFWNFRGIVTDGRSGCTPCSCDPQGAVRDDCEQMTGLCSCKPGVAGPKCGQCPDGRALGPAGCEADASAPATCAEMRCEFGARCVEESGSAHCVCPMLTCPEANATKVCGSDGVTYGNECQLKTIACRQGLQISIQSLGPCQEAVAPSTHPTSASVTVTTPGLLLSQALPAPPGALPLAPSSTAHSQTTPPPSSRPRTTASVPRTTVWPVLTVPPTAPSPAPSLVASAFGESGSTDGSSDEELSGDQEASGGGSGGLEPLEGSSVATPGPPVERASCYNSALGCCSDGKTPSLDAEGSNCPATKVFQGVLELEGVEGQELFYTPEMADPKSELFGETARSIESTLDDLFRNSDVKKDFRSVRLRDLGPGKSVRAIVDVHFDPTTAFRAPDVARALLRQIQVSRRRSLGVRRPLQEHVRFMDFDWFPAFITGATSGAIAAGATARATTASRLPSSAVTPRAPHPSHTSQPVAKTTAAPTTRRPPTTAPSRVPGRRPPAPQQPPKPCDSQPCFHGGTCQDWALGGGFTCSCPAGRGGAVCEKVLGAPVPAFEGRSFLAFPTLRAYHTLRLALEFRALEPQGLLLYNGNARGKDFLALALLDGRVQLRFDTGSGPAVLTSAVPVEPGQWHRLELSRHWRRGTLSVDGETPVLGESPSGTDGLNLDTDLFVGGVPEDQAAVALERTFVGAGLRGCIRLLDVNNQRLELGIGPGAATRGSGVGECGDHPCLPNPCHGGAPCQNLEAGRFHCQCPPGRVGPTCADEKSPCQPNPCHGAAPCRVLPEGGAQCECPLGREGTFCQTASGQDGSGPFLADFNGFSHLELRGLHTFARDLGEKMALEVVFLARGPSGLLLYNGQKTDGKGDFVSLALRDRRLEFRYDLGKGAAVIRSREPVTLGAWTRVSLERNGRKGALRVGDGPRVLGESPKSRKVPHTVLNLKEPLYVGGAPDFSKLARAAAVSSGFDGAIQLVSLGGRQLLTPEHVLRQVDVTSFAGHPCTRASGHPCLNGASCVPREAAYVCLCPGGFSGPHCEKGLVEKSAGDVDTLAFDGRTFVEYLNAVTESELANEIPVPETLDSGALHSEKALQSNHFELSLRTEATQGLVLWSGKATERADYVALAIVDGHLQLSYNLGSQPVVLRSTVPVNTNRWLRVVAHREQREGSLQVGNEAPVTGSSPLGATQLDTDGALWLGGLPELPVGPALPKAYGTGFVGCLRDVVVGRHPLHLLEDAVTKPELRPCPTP", "lysine labeling ratio R10:1": "2.99 (inactive)"}, {"target": "FOLR1 (lysine site: K136) (UniProt P15328)", "lysine labeling ratio R10:1": "7.36 (inactive)"}, {"target": "UniProt P62277 (lysine site: K9)", "lysine labeling ratio R10:1": "2.44 (inactive)"}, {"target": "HNRNPU (lysine site: K265) (UniProt Q00839)", "lysine labeling ratio R10:1": "2.4 (inactive)"}, {"target": "HNRNPC (lysine site: K176) (UniProt P07910)", "lysine labeling ratio R10:1": "3.1 (inactive)"}, {"target": "CD109 (lysine site: K494) (UniProt Q6YHK3)", "lysine labeling ratio R10:1": "8.05 (inactive)"}, {"target": "LMAN1 (lysine site: K87) (UniProt P49257)", "lysine labeling ratio R10:1": "3.85 (inactive)"}, {"target": "FAS (lysine site: K94) (UniProt P25445)", "sequence (P25445 whole entry)": "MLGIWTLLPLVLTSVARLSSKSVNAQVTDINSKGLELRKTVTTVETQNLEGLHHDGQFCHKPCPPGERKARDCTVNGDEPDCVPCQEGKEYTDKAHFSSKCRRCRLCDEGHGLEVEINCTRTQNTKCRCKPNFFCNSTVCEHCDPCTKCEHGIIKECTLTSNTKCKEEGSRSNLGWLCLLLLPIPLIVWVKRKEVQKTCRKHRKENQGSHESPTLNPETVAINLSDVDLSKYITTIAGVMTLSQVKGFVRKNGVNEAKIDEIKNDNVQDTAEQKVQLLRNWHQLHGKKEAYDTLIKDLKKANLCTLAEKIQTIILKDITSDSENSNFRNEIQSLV", "lysine labeling ratio R10:1": "2.69 (inactive)"}, {"target": "MISP (lysine site: K540) (UniProt Q8IVT2)", "lysine labeling ratio R10:1": "1 (active)"}, {"target": "ITGB1 (lysine site: K90) (UniProt P05556)", "lysine labeling ratio R10:1": "3.53 (inactive)"}, {"target": "FBLN1 (lysine site: K649) (UniProt P23142)", "sequence (P23142 whole entry)": "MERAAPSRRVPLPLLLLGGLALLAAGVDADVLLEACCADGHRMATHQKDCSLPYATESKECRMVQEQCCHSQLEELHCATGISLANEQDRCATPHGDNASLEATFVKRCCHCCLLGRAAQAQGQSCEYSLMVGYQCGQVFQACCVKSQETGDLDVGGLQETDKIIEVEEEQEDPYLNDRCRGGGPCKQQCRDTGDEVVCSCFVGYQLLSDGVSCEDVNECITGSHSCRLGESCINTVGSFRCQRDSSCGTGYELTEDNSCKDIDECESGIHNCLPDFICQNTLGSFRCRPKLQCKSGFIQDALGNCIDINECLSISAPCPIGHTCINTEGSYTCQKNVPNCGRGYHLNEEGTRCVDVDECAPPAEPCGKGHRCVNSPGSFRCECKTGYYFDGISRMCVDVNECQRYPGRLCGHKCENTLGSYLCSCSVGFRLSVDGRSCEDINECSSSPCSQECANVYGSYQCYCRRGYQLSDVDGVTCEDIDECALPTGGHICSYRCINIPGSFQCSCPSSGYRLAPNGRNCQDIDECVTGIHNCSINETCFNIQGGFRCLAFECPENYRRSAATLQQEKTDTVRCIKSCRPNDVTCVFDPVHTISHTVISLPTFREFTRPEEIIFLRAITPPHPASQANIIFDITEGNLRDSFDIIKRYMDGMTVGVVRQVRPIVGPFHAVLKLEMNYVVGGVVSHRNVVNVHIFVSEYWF", "lysine labeling ratio R10:1": "2.26 (inactive)"}, {"target": "MET (lysine site: K595) (UniProt P08581)", "lysine labeling ratio R10:1": "1.67 (active)"}, {"target": "HSPA9 (lysine site: K300) (UniProt P38646)", "lysine labeling ratio R10:1": "2.25 (inactive)"}, {"target": "FLNB (lysine site: K1241) (UniProt O75369)", "lysine labeling ratio R10:1": "1.42 (active)"}, {"target": "UniProt P17612 (lysine site: K48)", "lysine labeling ratio R10:1": "1.56 (active)"}, {"target": "ITGA6 (lysine site: K127) (UniProt P23229)", "lysine labeling ratio R10:1": "1.74 (active)"}, {"target": "UniProt Q8WXI7 (lysine site: K13228)", "lysine labeling ratio R10:1": "11.9 (inactive)"}, {"target": "PSMD2 (lysine site: K551) (UniProt Q13200)", "lysine labeling ratio R10:1": "2.34 (inactive)"}, {"target": "XRCC5 (lysine site: K481) (UniProt P13010)", "lysine labeling ratio R10:1": "1.45 (active)"}, {"target": "ANXA2 (lysine site: K281) (UniProt P07355)", "lysine labeling ratio R10:1": "5.78 (inactive)"}, {"target": "UniProt P62851 (lysine site: K66)", "lysine labeling ratio R10:1": "2.69 (inactive)"}, {"target": "UniProt P26639 (lysine site: K694)", "lysine labeling ratio R10:1": "1.36 (active)"}, {"target": "MET (lysine site: K599) (UniProt P08581)", "lysine labeling ratio R10:1": "1.67 (active)"}, {"target": "UniProt P62244 (lysine site: K32)", "lysine labeling ratio R10:1": "4.35 (inactive)"}, {"target": "SERPINH1 (lysine site: K334) (UniProt P50454)", "lysine labeling ratio R10:1": "2.28 (inactive)"}, {"target": "L1CAM (lysine site: K62) (UniProt P32004)", "lysine labeling ratio R10:1": "2.25 (inactive)"}]}]}
